DT40 TDP1 CPT: growth inhibition of DT40 Tdp1-/-;hTDP1 cells with camptothecin (screen for TDP1 inhibitors) | Potency, µM (highest dose often 46.2 µM), most hits filed as inhibitors | 420,000 tested, 12% active | AID 686979 | chicken DT40 Tdp1-/-;hTDP1 cells + 20 nM CPT, ATP luminescence, 48 h; note: nearly all actives have a fitted effect of over 55% in size
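Chicken DT40 Tdp1-/- cells complemented with human TDP1, 400 cells/well, exposed to compounds plus 20 nM camptothecin for at least 48 h at 37 C; viability read as ATP content by CellTiter-Glo luminescence.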
Giardia killer: Giardia lamblia killing. Giardia lamblia trophozoite viability. activity change, % at 7.66 µM, hits read low. 340,000 tested, 0.15% active. AID 540267; in the data active = activity change below about -80%; inconclusive = between about -30% and that limit;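 note: parasites exposed to compound for two days anaerobically before the ATP read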
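Viability, read as ATP luminescence: trophozoites at 100 cells/well, compound added, 48 hrs anaerobic at 37 deg C, then 15-30 min room-temperature development before reading.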
ELG1 repair inh: inhibitors of ELG1-dependent DNA repair in HEK293T cells; HEK293T ELG1-luciferase reporter, luminescence, 16 h; DNA damage induced by 5-fluorouridine; Potency, µM (series often up to 46.1 µM), hits mostly inhibitors; 330,000 tested, 2.3% active; note: nearly all actives have a fitted effect of over 55% in size
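Step one: seed 2,000 cells per well. Step two: pin-transfer compound or DMSO alongside 5-fluorouridine. Step three: incubate 16 hr, 37 °C, 5% CO2. Step four: add ONE-Glo, wait 30 min, read luminescence.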
IL-1B inflam inh: inflammasome signaling inhibition, IL-1 beta readout; 360,000 tested, 4.7% active; AID 743279; THP-1 LPS/ATP IL-1B secretion, AlphaLISA, 16 h; hits give low values; activity change, % at 57.5 µM; in the data active = activity change below about -50%; inconclusive = mostly about -30% to -49%
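THP-1 cells pretreated 1 hr with compounds (up to 57.5 uM final), then stimulated with LPS (250 ng/mL final) plus ATP (1.25 mM final); secreted IL-1B measured by AlphaLISA after 16 hr, decreased signal indicating inhibition.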
DT40 TDP1 no CPT: qHTS for Inhibitors of human tyrosyl-DNA phosphodiesterase 1 (TDP1): qHTS in cells in absence of CPT; 420,000 tested, 15% active; DT40 Tdp1-/- hTDP1 cells, no CPT, ATP luminescence, 48 h; Potency, µM (highest dose often 46.2 µM), most hits filed as inhibitors; AID 686978, 2013; note: nearly all actives have a fitted effect of over 55% in size
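Growth kinetics read by CellTiter-Glo luminescence after ≥48 hr at 37 °C. Cells: DT40 Tdp1-/- stably carrying human TDP1, 400 per well, compound exposure in the absence of CPT (DMSO vehicle).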
TDP1 block: TDP1 (human) enzyme inhibition. Q9NUW8. recombinant TDP1, AlphaScreen DNA substrate cleavage. Potency, µM (series often up to 130 µM), hits mostly inhibitors. 350,000 tested, 0.28% active; note: nearly all actives have a fitted effect of over 40% in size
Target sequence (Q9NUW8 whole entry, looked up): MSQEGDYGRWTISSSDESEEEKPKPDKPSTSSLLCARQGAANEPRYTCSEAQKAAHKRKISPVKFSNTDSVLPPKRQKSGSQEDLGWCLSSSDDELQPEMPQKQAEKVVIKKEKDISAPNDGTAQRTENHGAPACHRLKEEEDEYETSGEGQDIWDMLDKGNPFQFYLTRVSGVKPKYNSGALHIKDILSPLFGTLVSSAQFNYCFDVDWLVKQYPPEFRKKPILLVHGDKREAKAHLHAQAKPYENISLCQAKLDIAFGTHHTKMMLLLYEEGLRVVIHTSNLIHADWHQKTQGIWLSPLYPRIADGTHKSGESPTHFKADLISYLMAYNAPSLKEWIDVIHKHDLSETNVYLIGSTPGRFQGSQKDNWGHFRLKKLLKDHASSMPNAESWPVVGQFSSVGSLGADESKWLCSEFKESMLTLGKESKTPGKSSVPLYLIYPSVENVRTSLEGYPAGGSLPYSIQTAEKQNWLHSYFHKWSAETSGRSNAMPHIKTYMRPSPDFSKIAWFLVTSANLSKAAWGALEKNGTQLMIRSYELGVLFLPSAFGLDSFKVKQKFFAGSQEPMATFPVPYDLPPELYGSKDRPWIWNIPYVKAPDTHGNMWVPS
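Recombinant human Tdp1 (E. coli-expressed, 1 nM final) preincubated with compounds 15 min at room temperature, then 5'-biotin/3'-phosphotyrosine-FITC DNA substrate (15 nM final) added for 5 min. AlphaScreen beads (10 ug/ml final) added 10 min; cleavage lowers signal.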
Hits are given with their value; n = inactive; u = inconclusive; x = no result shown; [ ] = remark or other dose. Rows were chosen to be rich in hits. Some 19% of all compounds tested hit in one or more screens of this group. Unless noted, calls come from the whole dose curve; as a rule, active = well fitted curve in the direction sought with a large enough effect; inconclusive = small, poorly fitted or top-dose-only effect, or another doubt; inactive = no such curve, though single readings can be large; an effect the other way counts as inactive or inconclusive.

SMILES	DT40 TDP1 CPT	Giardia killer	ELG1 repair inh	IL-1B inflam inh	DT40 TDP1 no CPT	TDP1 block
COc1ccc(C2c3ccc4ccccc4c3Oc3ncn(CCO)c(=N)c32)cc1 (centres undefined)	u	n	n	-100	26µM	x
Cc1ccc(C(=O)N2C(=S)C(c3ccc(F)cc3)=NC23CCN(C)CC3)cc1	5.17µM	n	n	n	4.61µM	n
COc1cccc(C(=O)Nc2ccc(-c3nc4ccccc4o3)c(O)c2)c1	18.4µM	n	u	n	16.4µM	n
Cc1c(C(=O)OC(C)C)sc(NC(=O)C2c3ccccc3Oc3ccccc32)c1C(=O)OC(C)C	23µM	x	x	x	23µM	n
CC(C)C[C@H]1CNC(=S)N1CC1CCN(CCCC2CCCC2)CC1	u	n	x	u	u	x
CCc1c(C)sc(NC(=S)N2CC(C)OC(C)C2)c1C(=O)OC (centres undefined)	n	n	n	n	u	n
CN(C(=O)COC(=O)c1ccccc1Cc1ccccc1)C1CCS(=O)(=O)C1 (centres undefined)	n	n	n	n	n	n
O=C(O)c1ccc(NC(CSCc2ccccc2F)C(=O)O)c([N+](=O)[O-])c1 (centres undefined)	n	n	n	n	n	n
CN1CCc2c(sc3nc(SCC(N)=O)n(-c4ccc(Cl)cc4)c(=O)c23)C1	u	n	u	n	23.1µM	x
C/C(=N/NC(=O)CN1CCN(S(=O)(=O)c2ccc(C)cc2)CC1)c1cccc(O)c1	n	n	n	n	n	n
CC(=O)C1=C(O)CCCC1=NCc1nc2ccccc2[nH]1	n	n	n	n	u	n
CCc1ccc(OC(C)C(=O)Nc2ccccc2C(=O)N2CCOCC2)cc1 (centres undefined)	n	n	n	n	u	n
Cc1ccc(CN(Cc2ccco2)C(=O)c2oc3c(C)c(C)ccc3c2C)cc1	u	x	x	x	23µM	n
O=C(Nc1ccc2nc(SCc3ccccc3)sc2c1)c1cccc(F)c1	n	x	x	x	n	n
Cc1cccc([C@@H]2C[C@H]3CN(Cc4cccc(Cl)c4)C(=O)[C@]34CCCN24)n1	u	n	n	n	u	x
CC(C)c1ccc(N2C(=O)N(Cc3ccccc3Cl)c3ccccc3S2(=O)=O)cc1	u	x	x	x	18µM	n
CCN1CCN(c2oc(-c3ccccc3C)nc2S(=O)(=O)c2ccccc2)CC1	u	n	n	n	18µM	n
Cc1ccc2c(Sc3ccccc3)c(C(=O)NCc3ccccc3F)[nH]c2c1	9.2µM	x	x	x	u	n
COc1ccccc1Cc1c(-c2ccc(C)cc2)nc2ccc(Br)cn12	21µM	x	x	n	23µM	x
Brc1ccc(CSc2nnc(-c3cnccn3)n2Cc2ccco2)cc1	u	n	n	n	15µM	n
Cc1ccc(C(c2c(C)n(C)n(-c3ccccc3)c2=O)c2c(C)n(C)n(-c3ccccc3)c2=O)s1	n	n	23µM	n	u	n
CCOc1ccccc1NS(=O)(=O)c1ccc(-c2cnc(C3CC3)o2)cc1	0.0082µM	n	n	n	0.023µM	n
CC(=O)Nc1ccc(-c2nnc(SCC(=O)c3ccc([N+](=O)[O-])cc3)o2)cc1	x	x	x	x	x	n
Cc1cccc(NC(=O)c2nc[nH]c2C(=O)NCCCCCCNC(=O)c2[nH]cnc2C(=O)Nc2cccc(C)c2)c1	11.6µM	n	9.2µM	n	23.1µM	n
C/C(=N\Nc1nc2ccccc2s1)c1ccc(Br)s1	u	n	n	-103	u	x
SMILES	DT40 TDP1 CPT	Giardia killer	ELG1 repair inh	IL-1B inflam inh	DT40 TDP1 no CPT	TDP1 block
C[C@H](CO)N1C[C@H](C)[C@H](CN(C)Cc2cccc(C(F)(F)F)c2)OCc2ccccc2-c2c(n(C)c3ccccc23)C1=O	n	x	x	n	n	x
O=c1ccc(-c2ccc(S(=O)(=O)N3CCCCC3)o2)n[nH]1	n	n	n	n	n	n
O=C(NC(NC(=S)Nc1cc(Cl)ccc1Cl)C(Cl)(Cl)Cl)c1ccco1 (centres undefined)	u	n	n	-80.3	n	n
Cc1ccc(-n2nc(C)c(Sc3ccccc3[N+](=O)[O-])c2N)cc1	u	n	n	n	u	n
CCOC(=O)c1c(C)[nH]c(C)c1S(=O)(=O)N(C)CC(=O)Nc1ccc(C)cc1C	n	x	x	x	n	n
O=C(NC12CC3CC(CC(C3)C1)C2)C12CC3CC(C1)CC(n1cnc(Cl)n1)(C3)C2	21µM	n	n	n	16µM	n
